From PubChem BioAssay AID720540 (National Center for Advancing Translational Sciences (NCATS), 2013) come the findings set out here.

Among all 1,300 compounds or so, about 460 (35%) were called active. Another 39% or so got no clear call; they are omitted. The list shows a part of the results. Values without a mark were called inactive. The call rests on the fitted dose curve; in most records, active means well fitted inhibition curve with a large enough effect; inconclusive means small, poorly fitted or top-dose-only effect; inactive means flat fitted curve, though single readings scatter.
Potency means the concentration at half of the fitted maximal effect.

Protein phosphatase EYA2 (Homo sapiens), sequence (O00167 whole entry, looked up): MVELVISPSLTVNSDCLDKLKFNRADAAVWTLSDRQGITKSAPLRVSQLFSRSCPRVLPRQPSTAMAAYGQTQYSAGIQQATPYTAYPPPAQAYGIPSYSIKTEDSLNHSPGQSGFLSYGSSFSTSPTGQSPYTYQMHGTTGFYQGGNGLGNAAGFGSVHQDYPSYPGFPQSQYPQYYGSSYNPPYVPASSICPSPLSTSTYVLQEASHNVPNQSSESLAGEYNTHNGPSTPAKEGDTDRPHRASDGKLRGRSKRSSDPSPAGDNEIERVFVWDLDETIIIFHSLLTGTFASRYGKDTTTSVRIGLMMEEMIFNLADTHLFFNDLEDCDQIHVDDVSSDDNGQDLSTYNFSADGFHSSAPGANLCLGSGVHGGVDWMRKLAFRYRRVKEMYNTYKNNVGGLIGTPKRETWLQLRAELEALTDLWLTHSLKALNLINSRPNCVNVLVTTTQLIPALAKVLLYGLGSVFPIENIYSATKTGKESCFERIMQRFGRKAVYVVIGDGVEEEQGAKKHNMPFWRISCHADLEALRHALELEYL

This assay addresses Protein phosphatase EYA2 (Homo sapiens) (UniProt O00167). The assay can be described thus: qHTS for Inhibitors of the Phosphatase Activity of Eya2: Confirmatory Assay for Cherry-picked Compounds. Further: nearly all actives have a fitted effect of over 65% in size.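 On activity change, negative = inhibition: 0% = DMSO wells and -100% = EGTA control giving full inhibition.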 The note with it: purified EYA2 phosphatase activity, qHTS confirmation; series mostly up to 46.1 µM; activity change, negative = inhibition: at the top concentration. The method, boiled down: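 Eya2 (0.2 uM working solution) preincubated 10 min at room temperature with compound in pH 7.5 HEPES buffer with MgCl2, BSA, DTT. OMFP added (50 uM working solution), 10 min more; fluorescence 485/525 nm, normalized to EGTA and DMSO.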
Take `COc1cc(NC(=O)c2ccccc2Cl)ccc1NC(=O)c1cccs1`: the “activity change, negative = inhibition” value is -14.2%.
As for `CNC(=O)c1ccc(Nc2nnc(-c3ccc(C(N)=O)cc3)c3ccccc23)cc1`, the Potency was 4.78 µM (active).
`Cc1cc(NS(=O)(=O)c2ccc(NC(=O)c3cc4c(=O)n5ccccc5nc4s3)cc2)nc(C)n1`: the Potency is 8.49 µM (active).
Consider `CC1CCc2c(sc(NC(=O)/C=C/c3cccs3)c2C(=O)O)C1` (stereo not drawn), for which the Potency was 19 µM (active).
As to `FC(F)(F)c1ccc(CN2C[C@@H]3C(c4ccc(Cl)nc4)C4(c5cccnc5)CC3(C4)[C@H]2c2ccccc2)cc1` (stereo partly drawn), the “activity change, negative = inhibition” value is -20.4%.
On to `CC(=O)Oc1ccc(N2C(=O)c3cccc4c([N+](=O)[O-])ccc(c34)C2=O)cc1`, for which the “activity change, negative = inhibition” value was -22.5%.
For the molecule `CCCSC1=N/C(=C\C=C\c2ccco2)C(=O)S1`, the Potency was 9.53 µM (active).
In the case of `O=C(O)CCc1c2ccc(=O)c(O)c-2oc2c(O)c(O)ccc12`, the Potency is 1.69 µM (active).
The same measure, in the same setting: in the case of `OCCN(Cc1cccnc1)Cc1ccccn1` it was 5.36 µM (active); in that of `Cc1cc(/C=C2\C=Cc3ccccc32)ccc1N(C)C`, 7.57 µM (active).
As for `COc1ccccc1/C=C/C(=O)Oc1cccc2cccnc12`, the Potency was 9.53 µM (active).
For `COc1ccc(S(=O)(=O)N2CCC3CC2c2cc(N4CCOCC4)ccc23)cc1` (stereo not drawn), the “activity change, negative = inhibition” value was 17.1%.
On the same count and under the same terms, in the case of `COc1ccc(CC(CC(=O)O)C(=O)Nc2ccc(Cl)c(Cl)c2)cc1` (stereo not drawn) it was 6.93%.
The same measure, in the same setting: in the case of `CC(C)(C)NC(=O)c1cccc(NC(=O)c2ccc(NC(=O)c3ccco3)cc2)c1` it was -21%.
Regarding `COc1cc(NC(=O)c2cccs2)c(OC)cc1NC(=O)Cc1ccccc1`, the Potency is 10.7 µM (active).
On the same count and under the same terms, in the case of `COc1cc(/C=C2/C=Cc3ccccc32)ccc1N(C)C` it was 6.75 µM (active).
On to `COCc1cc(O)c(O)c(O)c1-c1c(COC)cc(O)c(O)c1O`, for which the “activity change, negative = inhibition” value was -12.3%.
Same read-out and setting: as for `O=C(CSc1nnc(CNC(=O)c2ccccc2)o1)Nc1nccs1`, the figure is -23.7%.
Regarding `C1=Cc2ccccc2/C1=C\c1cc2c3c(c1)CCCN3CCC2`, the Potency was 7.57 µM (active).
Regarding `CC1C=CCC2C(=O)N(c3ccc(OC(=O)c4cccs4)cc3)C(=O)C12` (stereo not drawn), the Potency was 3.38 µM (active).
Turning to `O=S(c1cc(Cl)cc(Cl)c1O)c1cc(Cl)cc(Cl)c1O`, the Potency was 1.35 µM (active).
As for `S=C(NC1CC1)NC1CCCc2ccccc21` (stereo not drawn), the “activity change, negative = inhibition” value is -11.4%.
For the molecule `CC1(C)Nc2cccc3c(N=Nc4ccc(N=Nc5ccccc5)c5ccccc45)ccc(c23)N1`, the Potency is 3.01 µM (active).
Regarding `CCOc1ccc2ccccc2c1C(=O)N[C@@H]1C(=O)N2[C@@H]1SC(C)(C)[C@@H]2C(=O)O`, the “activity change, negative = inhibition” value was -15.5%.
For the molecule `O=C1C(=Cc2ccco2)CCC1=Cc1ccco1`, the Potency is 4.78 µM (active).
The same measure, in the same setting: in the case of `Cc1ccc(NC(=O)c2ccc3c(c2)OCO3)cc1S(=O)(=O)N1CCOCC1` it was 9.53 µM (active).
Consider `CCc1nnc(NS(=O)(=O)c2ccc(NCc3cc(Cl)cc(Cl)c3O)cc2)s1`, for which the Potency is 2.39 µM (active).
Consider `CCN(Cc1cccc(S(=O)(=O)O)c1)c1ccc(C(=C2C=CC(=[N+](CC)Cc3cccc(S(=O)(=O)O)c3)C=C2)c2ccccc2S(=O)(=O)[O-])cc1`, for which the Potency is 9.53 µM (active).
On the same count and under the same terms, in the case of `O=S(=O)(Nc1nccs1)c1ccc(NCc2cc(Br)cc(Br)c2O)cc1` it was 1.07 µM (active).
For `O=C(Cn1ccc(=O)[nH]c1=O)Nc1nccs1`, the “activity change, negative = inhibition” value was -8.64%.
With `CC(C)S(=O)(=O)c1cnc(-c2ccccn2)nc1N`, the Potency was 16.9 µM (active).
Turning to `CCCCC(Sc1ccc2nnc(-c3ccccn3)n2n1)C(=O)O` (stereo not drawn), the Potency is 16.9 µM (active).
Consider `COc1cc(N=c2oc3c(C)ncc(CO)c3cc2C(N)=O)cc(OC)c1OC`, for which the Potency was 6.75 µM (active).
As to `O=C(CCCl)Nc1cccc2cccnc12`, the Potency was 15.1 µM (active).
Same read-out and setting: in the case of `CCN(C)c1ccc(/C=C/c2ccnc3ccccc23)cc1` it was 21.3 µM (active).
As for `O=C(NC1=C(Nc2ccc(F)cc2)C(=O)c2ccccc2C1=O)c1ccc(Cl)cc1`, the “activity change, negative = inhibition” value is -23.3%.
Still for that read-out and setting: in the case of `O=C1N=c2ccccc2=C1c1sc(Nc2cccc(O)c2)nc1O` it was -24.2%.
Take `C[C@@]12CCC=C[C@H]1[C@H](c1ccc3ccccc3c1/C=C/c1ccccc1)N(Cc1ccccc1)C2=O`: the “activity change, negative = inhibition” value is -29.4%.
On to `CCCOc1ccc(C2C3=C(Nc4nc(N)[nH]c(=O)c42)c2ccccc2C3=O)cc1` (stereo not drawn), for which the Potency was 3.38 µM (active).
Take `O=C(Cc1ccccc1F)Nc1cccc(S(=O)(=O)N2CCCCC2)c1`: the “activity change, negative = inhibition” value is -11.9%.
In the case of `CCOC(=O)c1ccc(NC(=S)N2CCN(CCN=CC3=C(O)CC(c4ccccc4)CC3=O)CC2)cc1` (stereo not drawn), the “activity change, negative = inhibition” value was -0.24%.
Take `O=C(O)c1ccc2nc(-c3ccco3)c(-c3ccco3)nc2c1`: the Potency was 8.49 µM (active).
The same measure, in the same setting: as for `COC1=C(Nc2ccc(OC)cc2)C(=O)c2ccccc2C1=O`, the figure is 6.01 µM (active); as for `NC(=O)c1ccc(-c2nnc(Nc3ccc(S(N)(=O)=O)cc3)c3ccccc23)cc1`, 13.5 µM (active).
As to `Cc1c(C(=O)/C=C/N(C)C)nnn1-c1ccc(Cl)cc1Cl`, the “activity change, negative = inhibition” value was -1.95%.
Regarding `CCN(CC)C(=O)c1ccc(O)c(OC)c1`, the “activity change, negative = inhibition” value is 1.29%.
On to `CC1CCN(C(=O)Nc2ccc3nc(-c4ccco4)c(-c4ccco4)nc3c2)CC1`, for which the Potency was 6.75 µM (active).
The same measure, in the same setting: in the case of `Cc1cc(C)c(NC(=O)CSc2ccc(-c3ccccn3)nn2)c(C)c1` it was 6.75 µM (active).
Still for that read-out and setting: as for `CN1N/C(=C\c2ccccc2)N=C2C(=O)N(C)C(=O)N=C21`, the figure is 12 µM (active).
`CN(C)c1ccc(/C=C/c2ccnc3ccc(-c4ccccc4)cc23)cc1`: the Potency was 21.3 µM (active).
Regarding `CCOC(=O)N1CCC(NC(=O)c2cc3c(-c4ccccc4F)nn(C)c3s2)CC1`, the “activity change, negative = inhibition” value is -14.8%.
As to `COc1cc(OC)c(OC)cc1CCC(C)NCCC(c1ccccc1)c1ccccc1` (stereo not drawn), the Potency was 8.49 µM (active).
On the same count and under the same terms, as for `O=[N+]([O-])c1ccccc1/C=C\C=N\N1CCN(c2ccccc2)CC1`, the figure is 9.53 µM (active); as for `Nc1ccc2c(c1Cl)C(=O)c1ccc(N)c(Cl)c1C2=O`, 3.01 µM (active).
For `Cc1c(C(=O)O)cccc1-c1ccc(/C=C2\SC(=O)NC2=O)o1`, the “activity change, negative = inhibition” value was -17.9%.
Regarding `O=C(COC(=O)c1cc(=O)[nH]c2ccccc12)Nc1cccc(S(=O)(=O)N2CCOCC2)c1`, the “activity change, negative = inhibition” value is -29.9%.
For the molecule `CC(=O)NC(c1ccc(Cl)cc1)c1ccc2cccnc2c1O` (stereo not drawn), the Potency is 2.13 µM (active).
The same measure, in the same setting: in the case of `O=S(=O)(O)c1ccc(O)c2cc(Nc3ccccc3)ccc12` it was 7.57 µM (active).
On the same count and under the same terms, as for `O=S(=O)(Nc1cccc(-c2cn3cccnc3n2)c1)c1ccccc1`, the figure is 4.78 µM (active).
Turning to `COc1ccc(N2CCN(C(c3cccs3)C(C)NC(=O)c3ccc4c(c3)OCO4)CC2)cc1` (stereo not drawn), the “activity change, negative = inhibition” value was 1.89%.
Turning to `CCC(=O)N1c2ccc(S(=O)(=O)N3CCN(c4ccc([N+](=O)[O-])cc4)CC3)cc2CC1C` (stereo not drawn), the “activity change, negative = inhibition” value was -21.1%.
`Cc1nn(-c2ccccc2)c2c1C(c1cccnc1)N1C=C(S(=O)(=O)N3CCCCC3)C=CC1=N2` (stereo not drawn): the “activity change, negative = inhibition” value was -26.3%.
Take `O=C(NCCCO)c1ccc2nc(-c3ccco3)c(-c3ccco3)nc2c1`: the Potency is 9.53 µM (active).
In the case of `O=C(O)c1ccc2c(c1)C(=O)N(c1ccc(/C=C/C(=O)c3ccccc3)cc1)C2=O`, the Potency is 19 µM (active).
Turning to `COc1cc(NS(=O)(=O)c2ccc(N/C=C\C(=O)c3ccc(OC)c(OC)c3)cc2)nc(OC)n1`, the Potency is 9.53 µM (active).
Turning to `Cc1ccc(Nc2nc(N)nc(CSc3nnc(C)s3)n2)cc1`, the “activity change, negative = inhibition” value is -27.8%.
Consider `CN(C)c1ccc(/C=C/C=C2/C=Cc3ccccc32)cc1`, for which the Potency was 4.26 µM (active).
The same measure, in the same setting: as for `COc1ccc(-c2nnc(NC(=O)c3ccc(S(=O)(=O)N(C)CC4CCCO4)cc3)o2)c(OC)c1` (stereo not drawn), the figure is 21.3 µM (active).
For `CC1CCC2C(=O)N(c3ccc(C(=O)Oc4cccc5cccnc45)cc3)C(=O)C2C1` (stereo not drawn), the Potency is 8.49 µM (active).
Regarding `O=C(O)c1cccc2cccc(-c3c4ccc(=O)c(O)c-4oc4c(O)c(O)ccc34)c12`, the Potency is 3.79 µM (active).
On to `COCc1nnc(NC(=O)c2ccc(S(=O)(=O)N3CCOCC3)cc2)o1`, for which the “activity change, negative = inhibition” value was -28.2%.
On to `O=C(Nc1ccc(F)cc1)c1nc[nH]c1C(=O)O`, for which the Potency was 15.1 µM (active).
For the molecule `CCOCCCNC(=O)c1cc2sc(Cl)cc2n1CC`, the “activity change, negative = inhibition” value is -9.06%.
Regarding `CC(NC(=O)c1cc2c(s1)CS(=O)(=O)C2)c1ccccc1` (stereo not drawn), the “activity change, negative = inhibition” value was -5.13%.
Still for that read-out and setting: in the case of `Cc1ccc(C2CC(c3ccc(Br)cc3)=NN2C(=O)CSC2=NN3CCCC(=O)N=C3S2)cc1` (stereo not drawn) it was -26.2%.
Regarding `Cc1cc2oc(C(=O)N3CCN(Cc4ccccc4)CC3)c(C)c2cc1C`, the “activity change, negative = inhibition” value was -28.7%.
Take `COc1ccc(-c2nc(N)ncc2-c2csc(C)n2)c(O)c1`: the “activity change, negative = inhibition” value was -21.3%.
Still for that read-out and setting: in the case of `O=C(NNC(=O)c1cc2cc(Br)ccc2oc1=O)c1ccc(O)cc1` it was -7.2%.
With `COc1ccc(-c2c(N)cnc(C(=O)O)c2C)c(OCc2ccccc2)c1OC`, the Potency is 19 µM (active).
Regarding `Cc1ccc(C(=O)ON=C2CCN(c3ccc([N+](=O)[O-])cc3)CC2)cc1`, the “activity change, negative = inhibition” value is -23.5%.
Still for that read-out and setting: as for `COc1cc2c(cc1OC)C(c1ccc([N+](=O)[O-])cc1)NCC2` (stereo not drawn), the figure is -11.5%.
In the case of `CCn1c2ccccc2c2cc(NC(=O)COC(=O)c3ccc(NC(=O)CC#N)cc3)ccc21`, the “activity change, negative = inhibition” value was -9.27%.
Still for that read-out and setting: in the case of `CCOc1ccc(NC(=O)c2sccc2-n2cccc2)cc1` it was -22.2%.
On the same count and under the same terms, as for `O=C(O)c1c(C(=O)N2N=C3/C(=C/c4ccccc4)CCCC3C2c2ccccc2)cccc1[N+](=O)[O-]` (stereo not drawn), the figure is -12.9%.
As for `CNc1cccc2c1C(=O)c1ccccc1C2=O`, the Potency was 1.69 µM (active).
Take `COc1ccc(C(=O)Nc2ccc3c(c2)CCCN3C(=O)c2cccs2)c(OC)c1`: the Potency is 8.49 µM (active).
As for `COc1ccc(CN(CCN(C)C)c2ccccn2)cc1`, the “activity change, negative = inhibition” value is -3.21%.
Still for that read-out and setting: as for `Cc1nn(C)c(Cl)c1CN1CCCC(CO)(Cc2cccc(Cl)c2)C1` (stereo not drawn), the figure is -16.1%; as for `CCCc1nc(N2CCN(C)CC2)c2sc(=S)n(-c3ccccc3)c2n1`, -21.6%.
On to `Cc1ccc(-c2csc(N3CCN(CCCn4c(C(F)(F)F)nc5ccccc54)CC3)n2)cc1`, for which the “activity change, negative = inhibition” value is -22.1%.
With `O=C(Oc1ccc(Cl)c2cccnc12)C12CC3CC(CC(C3)C1)C2`, the “activity change, negative = inhibition” value was 0.3%.
Turning to `O=C(O)CSCc1nc2cccnc2n1C1CCCCC1`, the “activity change, negative = inhibition” value is -11.2%.
Still for that read-out and setting: as for `COCCNC(=O)c1cccc(OC2CCN(Cc3ccc(F)cc3OC)CC2)c1`, the figure is -8.43%.
